Hit rate of the full screen: of about 340,000 compounds, about 3,300 (0.97%) were called active. Roughly 9% stayed inconclusive and do not appear here. Calls come from the whole dose curve; as a rule, active = well fitted inhibition curve with a large enough effect; inconclusive = small, poorly fitted or top-dose-only effect, or effect the other way; inactive = flat fitted curve, though single readings scatter. The list shows a part of the results.
Assay: qHTS Assay for Modulators of miRNAs and/or Inhibitors of miR-21; note: nearly all actives have a fitted effect of over 55% in size
Conditions: HeLa miR-21-FLuc reporter, luciferase luminescence, 48 h; actives lower the signal
Source text: MLSCN Grant: 1 R21 NS059478-01 Assay Provider: Qihong Huang, The Wistar Institute NCGC Assay Overview: MicroRNAs (miRNAs) are endogenously encoded small (~20-25 nucleotides), nonprotein-coding RNAs that are involved in post-transcriptional repression of target messenger RNAs (mRNAs) (Le and Hannon, 2004). Estimated to be involved in the regulation of 30% of all protein-coding mRNAs (Filipowicz et al., 2008), miRNAs play a significant role in many biological processes including cellular differentiation and tissue development (Ghildiyal and Zamore, 2009).
NCGC Assay Protocol Summary: Reagents: HeLa cells stably expressing firefly luciferase (FLuc) under the control of a CMV promoter (upstream) and a miR-21 binding sequence directly downstream of the gene. These cells endogenously express miR-21. Control compounds used were compound C3 (provided by collaborator), N6-phenyladenosine (MP Biomedicals, 0215379625), and DMSO. Assay Summary: 6uL of HeLa miR-21-FLuc cells in assay buffer (DMEM, Invitrogen #21063-029; 10% FBS, HyClone #SH30071.03) were dispensed at 2000cells/well (3.3 x 10^5 cells/mL) into Greiner solid-white TC-treated 1536-well plates using a Multidrop Combi (Thermo Fisher Scientific). Plates were incubated for one hour at 37 degree Celsius, 95% humidity, 5% CO2. These assay plates were then treated with 23nL of compound or DMSO using a Kalypsys pin tool, which allows for delivery of a 24-point titration of each compound to the assay plate, with a final compound concentration ranging from approximately 40uM to 5pM. Assay plates were then incubated for 48 hours. After incubation, plates were allowed to come to RT for one hour prior to delivery of 3uL of 3X luciferase detection reagent. After a 15 minute incubation to allow for cell lysis, luciferase activity was measured using a ViewLux CCD imager (PerkinElmer), with an average exposure time of 2-12 seconds. Keywords: NIH Roadmap, MLPCN, MLSMR, qHTS, miR-21, microRNA, firefly luciferase, FLuc.
Potency is the fitted concentration of half-maximal effect.

Potency, active:
Fc1cccc(/C=N/NC(=S)Nc2ccccc2Cl)c1 4.65 µM
O=C(CNC(=O)c1ccccc1F)c1ccc(Br)cc1 1.47 µM
Cc1cccc(NC(=O)/C(C#N)=C/c2ccco2)c1 4.14 µM
Cc1oc(C(C)(C)C)cc1C(=O)Nc1ccc(C(=O)O)cc1 8.26 µM
O=C1/C(=C\c2ccc(O)c(O)c2)N=C2CCCCCN12 14.7 µM
CC(C)c1ccc(NC(=S)NN2CCOCC2)cc1 16.5 µM
COc1ccccc1-c1ccc(NC2CCCCC2)nn1 7.36 µM
C/C(=N/NC(=O)c1ccc(C)s1)c1ccncc1 16.5 µM
Cc1cccc2nc(CSc3nc4ccccc4o3)cn12 18.5 µM
O=c1oc2cc(O)ccc2cc1-c1nnc(Nc2ccccc2F)s1 0.369 µM
Cc1cccc(-n2nnc(-c3nc(-c4cccs4)no3)c2N)c1C 0.0927 µM
CN(C)/C=N/c1sc2c(c1C#N)CCCCC2 5.21 µM
CC(C)Sc1nc(N)nc(-c2cccs2)c1C#N 2.93 µM
Cc1ccc2c(C)c(C(=O)N3CCCC(C(N)=O)C3)oc2c1C (centres undefined) 13.1 µM
Cc1c(-c2nsc(NC(=O)c3cccs3)n2)nnn1-c1ccc(Br)cc1 1.85 µM
CCc1ccc(C(=O)CCC2CCCCC2=O)cc1 (centres undefined) 16.5 µM
Cc1ccc(Cl)c(OCC(=O)Nc2cccnc2)c1 3.29 µM
Cc1c(Cl)cccc1NC(=O)c1noc2c1CCCC2 7.36 µM
COc1ccc(N=Cc2nc(-c3ccccc3)oc2OC(=O)c2ccccc2)cc1 1.85 µM
Cc1ccccc1OCc1nc2ccccc2c(=O)n1N 16.5 µM
Nc1cccc(C(=O)OCC(=O)c2ccccc2)c1 7.36 µM
Cc1ccc2c(CNCc3ccco3)cc(=O)oc2c1 9.27 µM
CC(=O)Nc1ccccc1C(=O)C(=O)Nc1ccc(C)c(C)c1 5.21 µM
Cc1ccc(Nc2c(-c3ccc(N4CCOCC4)cc3)nc3cnccn23)cc1 7.36 µM
Cc1nn(-c2nc3ccccc3[nH]2)c(N)c1-c1ccccc1 0.414 µM
O=C(Nc1ccc(F)cc1)c1c(Cl)nc2ccccn12 16.5 µM
O=c1oc2ccccc2cc1-c1nc(-c2cccs2)no1 1.17 µM
CNC(=O)c1sc2nc(-c3ccc(OC)cc3)cn2c1C 0.736 µM
O=C1CCNc2ccc(-c3ccccc3)cc21 6.56 µM
CCOc1cc(-c2nc3ccccc3s2)ccc1O 9.27 µM
Cc1ncc(CO)c(/C=N/N=C/c2ccccc2O)c1O 13.1 µM
CCOC(=O)C1CCCN(C(=O)CCc2nnc(-c3ccc(C(C)=O)s3)o2)C1 (centres undefined) 3.29 µM
COc1cccc(-n2nnc(-c3nc(-c4cccs4)no3)c2N)c1 1.04 µM
COc1ccc(-n2cnc3cc(N)ccc32)cc1 14.7 µM
O=[N+]([O-])c1cc(/C=N/O)ccc1Oc1ccccc1Cl 16.5 µM
Cc1nnc(NC(=O)c2cc3ccccc3o2)s1 8.26 µM
CCOC(=O)c1c(N)sc(-c2ccccc2)c1C 11.7 µM
CCC(=O)Nc1ccc(-c2ccc(N3CCCCC3)nn2)cc1 4.14 µM
O=C(N/N=C/C=C/c1ccccc1)c1ccccn1 5.85 µM
Cc1cc(-c2nc3ncccc3o2)ccc1N 3.29 µM
O=C(N/N=C/C(Cl)=C\c1ccccc1)c1ccco1 3.69 µM
CSc1nc(N)n2nc(-c3ccc(Cl)cc3)cc2n1 0.826 µM
CC(=O)N1N=C(c2ccc(C)cc2)CC1c1ccco1 (centres undefined) 16.5 µM
COCc1cc(C)nc2sc(C(=O)Nc3cc(C)ccc3F)c(N)c12 7.36 µM
Cc1nc(COC(=O)c2c(C)nn(-c3ccccc3)c2C)cs1 16.5 µM
Clc1ccc2c(c1)[C@H]1OCC[C@H]1[C@@H](c1ccco1)N2 5.85 µM
C=CCn1c(SCC(N)=O)nnc1-c1cc2c(s1)CCC(CC)C2 (centres undefined) 13.1 µM
C/C(=N/Nc1ccccc1C(=O)O)c1cccs1 14.7 µM
COc1cc(O)sc1C=Nc1ccc(Cl)cc1 7.36 µM
Clc1ccc(-c2nnc(N3CCOCC3)o2)cc1 18.5 µM
O=C(CCCc1ccccc1)Nc1cccc(C(=O)O)c1 0.464 µM
Clc1ccc(-c2cn3nc4c(nc3n2)CCCC4)cc1 0.117 µM
Cc1c(-c2nsc(NC(=O)c3cccs3)n2)nnn1-c1ccc(Cl)cc1 2.07 µM
CCOC(=O)C1=C(CSc2nc(-c3ccccc3)ccc2C#N)OC(N)=C(C#N)C1c1ccc(OC)cc1 (centres undefined) 11.7 µM
CC(=O)c1ccc(NC(=O)c2cc(Cl)sc2Cl)cc1 1.47 µM
COc1ccc(-c2noc(-c3cc(C(C)C)[nH]n3)n2)cc1 3.29 µM
CSc1nc(N)nc(SCC(=O)OC(C)C)c1C#N 13.1 µM
CNc1nc(N2CCc3ccccc32)ncc1F 1.85 µM
Cc1ccsc1/C=C1\CCC(C2CCCC2)C1=O (centres undefined) 3.69 µM
O=C(CSc1ccccc1)NC1CCCCCC1 14.7 µM
COc1ccccc1C(=O)NC(=O)Nc1cccc(Cl)c1 0.736 µM
COc1cccc2cc(-c3nnc(Nc4ccccc4C)s3)c(=O)oc12 0.736 µM
Oc1c(/C=N/Nc2cccc3cccnc23)ccc2ccccc12 7.36 µM
O=C(CN1c2ccc(Br)cc2-c2ccccc2S1(=O)=O)N1CCCCC1 7.36 µM
Cc1cccc(OCc2nc3ccccc3n2C)c1 16.5 µM
COCCC1CCCCN1C(=O)c1ccc2nc(Cc3ccccc3F)oc2c1 (centres undefined) 4.14 µM
COc1ccc(-c2cc(C(=O)NC3CCCC3)no2)cc1 1.17 µM
O=C(O)C1CC=CCC1C(=O)NCCc1csc(-c2ccccc2)n1 (centres undefined) 18.5 µM
O=C1c2ccccc2S(=O)(=O)N1CC1CC(c2ccccc2Cl)=NO1 (centres undefined) 4.14 µM
O=C1c2ccccc2S(=O)(=O)N1CC1CC(c2ccc(Cl)cc2)=NO1 (centres undefined) 2.93 µM
O=C(COC(=O)Cn1cnc2ccccc21)Nc1ccc2c(c1)C(=O)c1ccccc1C2=O 2.07 µM
COc1ccc(Nc2ncnc3c2c(C)c(C)n3CCO)cc1 0.736 µM
Cc1c(C)n(CCO)c2ncnc(Nc3ccc(F)cc3)c12 14.7 µM
COc1ccccc1Nc1ncnc2c1c(C)c(C)n2CCO 14.7 µM
O=[N+]([O-])c1ccccc1N/N=C/c1cccc(O)c1O 2.61 µM
O=[N+]([O-])c1ccccc1N/N=C\c1ccccc1Cl 0.656 µM
CCCOc1ccc(/C=N/Nc2ccccc2[N+](=O)[O-])c(O)c1 0.0656 µM
O=[N+]([O-])c1ccc(N/N=C/c2cccc(O)c2O)cc1 6.56 µM
COc1ccccc1/C=N\Nc1ccccc1[N+](=O)[O-] 1.04 µM
O=[N+]([O-])c1ccccc1NC(=S)N/N=C/c1ccc(O)c(O)c1 1.85 µM
O=C(CCS(=O)(=O)c1ccccc1)NC12CC3CC(CC(C3)C1)C2 2.07 µM
O=C(CCCc1ccccc1)NC12CC3CC(CC(C3)C1)C2 1.65 µM
Cc1ccc2nc(-c3ccc(N4C(=NC(=O)CCC(=O)O)SC5CS(=O)(=O)CC54)cc3)sc2c1 (centres undefined) 3.29 µM
CCCC(=O)N=C1SC2CS(=O)(=O)CC2N1c1ccc(-c2nc3ccc(C)cc3s2)cc1 (centres undefined) 2.93 µM
Nc1nc(-c2cccnc2)nc2sc3c(c12)CCCC3 4.65 µM
NNc1nc(-c2ccccc2Cl)nc2sc3c(c12)CCCC3 5.21 µM
NNc1nc(-c2ccccc2)nc2sc3c(c12)CCCC3 0.464 µM
CCOC(=O)C1CCCN(C(=O)c2ccc(NC(=O)c3nsc4ccccc34)cc2)C1 (centres undefined) 3.69 µM
CC1CCN(C(=O)c2ccc(NC(=O)c3nsc4ccccc34)cc2)CC1 1.85 µM
CC1CCN(C(=O)c2cccc(NC(=O)c3nsc4ccccc34)c2)CC1 7.36 µM
COc1ccc(Nc2nc(C)c(-c3ccccc3)s2)cc1 6.56 µM
COc1ccc2nc(Nc3nc4cc5c(cc4s3)OCCO5)sc2c1 13.1 µM
COC(=O)CCc1sc(Nc2ccccc2)nc1-c1ccc(OC)cc1 16.5 µM
COc1ccc2nc(Nc3ccc4c(c3)OCO4)sc2c1 4.65 µM
COc1ccc(Nc2nc3ccc(OC)cc3s2)cc1 3.69 µM
O=c1c2c(nc3cc(-c4ccc(F)cc4)[nH]n13)CCC2 1.04 µM
COC(=O)C1C(=O)C=C(Nc2ccc(F)cc2)CC1c1ccc(OC)cc1 (centres undefined) 10.4 µM
Cc1ccc2c(Cl)c(C(=O)NCCc3ccccc3)sc2c1 6.56 µM
Cc1cc(OCC(=O)N(C)C2CCCCC2)ccc1Cl 1.65 µM
Cc1cn(CCC(=O)Nc2ccccc2N2CCOCC2)c2ccccc12 9.27 µM
CCCS/C(N)=N/N=C/c1cc(C)ccc1O 1.47 µM
COc1cc(Cl)c(NC(=O)c2cc3ccccn3n2)c(OC)c1 6.56 µM
CC(C)Oc1ccc(CNC(=O)c2cc3ccccn3n2)cc1 6.56 µM
CCOc1ccc(CNC(=O)c2cc3ccccn3n2)cc1 7.36 µM
